# Reference: PubChem BioAssay (EPA / NIEHS)
# The source made the active and inactive calls. How the source made its calls: active means hit-call score of the fitted dose curve at least 0.9, where 1 is the maximum; inactive means score below 0.9.
# Tests used:
# [1] = read-out: Macrophage colony-stimulating factor (MCSF), CSF1 (gene 1435); assay: BSK_hDFCGF_MCSF: BioMAP Diversity Plus: hDFCGF Assay for Macrophage colony-stimulating factor (MCSF) Biomarker Activity (AID 2283060); conditions: primary human foreskin fibroblasts; actives raise or lower the signal
# In short: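 M-CSF levels read by ELISA at 24 h post-dosing in human skin fibroblasts. Parallel cultures stained with SRB assessed cytotoxicity at the same time point; response fitted in both directions against the DMSO baseline.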
# [2] = BSK_hDFCGF_SRB: Viability Assessment in the BioMAP Diversity Plus: hDFCGF Assay (AID 2283061); conditions: primary human foreskin fibroblasts;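 further: cells exposed to compound for 24 h before the read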
# In short: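 Viability was read as total protein: after 10% TCA fixation, wells were stained with 0.1% sulforhodamine B and read at 560 nm. Primary human foreskin fibroblasts were dosed for 24 h, with bidirectional fitting versus DMSO.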
# [3] = read-out: TIMP metallopeptidase inhibitor 1 (TIMP1), TIMP1 (gene 7076); assay: BSK_hDFCGF_TIMP1: BioMAP Diversity Plus: hDFCGF Assay for TIMP metallopeptidase inhibitor 1 (TIMP1) Biomarker Activity (AID 2283062); conditions: primary human foreskin fibroblasts; actives raise or lower the signal
# In short: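 TIMP-1 measured by ELISA 24 h after chemical dosing of primary human skin fibroblasts, with gain or loss fitted relative to DMSO. Parallel SRB staining (560 nm) monitored overt cytotoxicity.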
# [4] = read-out: Monokine induced gamma interferon (MIG), CXCL9 (gene 4283); assay: BSK_hDFCGF_MIG: BioMAP Diversity Plus: hDFCGF Assay for Monokine induced gamma interferon (MIG) Biomarker Activity (AID 2283063); conditions: primary human foreskin fibroblasts; actives raise or lower the signal
# In short: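 Human primary foreskin fibroblasts in the hDFCGF system, exposed to test chemical for 24 h; MIG measured by ELISA. Bidirectional curve fitting against DMSO negative control as activity baseline.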
# [5] = read-out: Matrix Metallopeptidase 1 (MMP1), MMP1 (gene 4312); assay: BSK_hDFCGF_MMP1: BioMAP Diversity Plus: hDFCGF Assay for Matrix Metallopeptidase 1 (MMP1) Biomarker Activity (AID 2283064); conditions: primary human foreskin fibroblasts; actives raise or lower the signal
# In short: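 Primary human foreskin fibroblasts exposed to chemicals for 24 h; MMP1 measured by ELISA. Cytotoxicity tracked by SRB staining in parallel cultures; bidirectional fit relative to DMSO.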
# [6] = read-out: Vascular cell adhesion molecule 1 (VCAM1), VCAM1 (gene 7412); assay: BSK_hDFCGF_VCAM1: BioMAP Diversity Plus: hDFCGF Assay for Vascular cell adhesion molecule 1 (VCAM1) Biomarker Activity (AID 2283065); conditions: primary human foreskin fibroblasts; actives raise or lower the signal;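 on AC50: VCAM-1 protein level quantified by ELISA after 24 h chemical exposure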
# In short: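 ELISA readout of VCAM-1 on human dermal fibroblast primary cultures, 24 h after chemical exposure. Gain or loss of signal fitted in both directions against DMSO baseline.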
# [7] = read-out: Plasminogen activator inhibitor-1 (PAI1), SERPINE1 (gene 5054); assay: BSK_hDFCGF_PAI1: BioMAP Diversity Plus: hDFCGF Assay for Plasminogen activator inhibitor-1 (PAI1) Biomarker Activity (AID 2283066); conditions: primary human foreskin fibroblasts; actives raise or lower the signal
# In short: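 Human foreskin fibroblasts in the hDFCGF system were dosed with compound for 24 h; PAI-1 was quantified by ELISA. Bidirectional curve fitting used DMSO as negative control and baseline.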
# [8] = read-out: Intercellular Adhesion Molecule 1 (ICAM1), ICAM1 (gene 3383); assay: BSK_KF3CT_ICAM1: BioMAP Diversity Plus: KF3CT Assay for Intercellular Adhesion Molecule 1 (ICAM1) Biomarker Activity (AID 2283067); conditions: primary human keratinocytes with fibroblasts; actives raise or lower the signal
# In short: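 Cell-surface ICAM-1 was measured by ELISA 24 h after dosing primary human skin keratinocytes co-cultured with fibroblasts. Parallel SRB staining tracked overt cytotoxicity. Gain or loss of signal was fitted relative to DMSO.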
# [9] = BSK_KF3CT_SRB: Viability Assessment in the BioMAP Diversity Plus: KF3CT Assay (AID 2283069); conditions: primary human keratinocytes with fibroblasts;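 further: total protein by sulforhodamine B staining as a cytotoxicity measure; read 24 h after compound addition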
# In short: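 Human keratinocyte and foreskin fibroblast co-culture exposed to chemical for 24 h. Total protein measured in parallel cultures by 0.1% sulforhodamine B staining after 10% TCA fixation, read at 560 nm; bidirectional fit relative to DMSO.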
# [10] = read-out: Interleukin-1 alpha (IL1a), IL1A (gene 3552); assay: BSK_KF3CT_IL1a: BioMAP Diversity Plus: KF3CT Assay for Interleukin-1 alpha (IL1a) Biomarker Activity (AID 2283070); conditions: primary human keratinocytes with fibroblasts; actives raise or lower the signal
# In short: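 Primary human keratinocyte plus foreskin fibroblast co-culture, dosed and measured at 24 h in 96-well plates. IL-1a level quantified by ELISA; bidirectional fit relative to DMSO.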
# [11] = read-out: TIMP metallopeptidase inhibitor 2 (TIMP2), TIMP2 (gene 7077); assay: BSK_KF3CT_TIMP2: BioMAP Diversity Plus: KF3CT Assay for TIMP metallopeptidase inhibitor 2 (TIMP2) Biomarker Activity (AID 2283071); conditions: primary human keratinocytes with fibroblasts; actives raise or lower the signal
# In short: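 Human primary keratinocyte/foreskin fibroblast co-culture dosed with chemical and sampled at 24 h. TIMP-2 levels quantified by ELISA; bidirectional fitting against DMSO negative control as baseline.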
# [12] = read-out: Transforming growth factor beta 1 (TGFb1), TGFB1 (gene 7040); assay: BSK_KF3CT_TGFb1: BioMAP Diversity Plus: KF3CT Assay for Transforming growth factor beta 1 (TGFb1) Biomarker Activity (AID 2283072); conditions: primary human keratinocytes with fibroblasts; actives raise or lower the signal
# In short: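 Human keratinocyte plus foreskin fibroblast primary co-culture, dosed with chemical for 24 h. TGF-b1 quantified by ELISA. Activity fitted bidirectionally against DMSO negative control as baseline.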
# [13] = read-out: C-C motif chemokine 2 (Homo sapiens) (UniProt P13500); assay: BSK_KF3CT_MCP1: BioMAP Diversity Plus: KF3CT Assay for Monocyte Chemoattractant Protein 1 (MCP1/CCL2) Biomarker Activity (AID 2283073); conditions: primary human keratinocytes with fibroblasts; actives raise or lower the signal
# In short: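 ELISA read-out of MCP-1, 24 h post-dose, in primary human skin keratinocytes co-cultured with fibroblasts. Parallel SRB staining monitors cytotoxicity; changes fitted both directions relative to DMSO.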
# [14] = read-out: Matrix Metallopeptidase 9 (MMP9), MMP9 (gene 4318); assay: BSK_KF3CT_MMP9: BioMAP Diversity Plus: KF3CT Assay for Matrix Metallopeptidase 9 (MMP9) Biomarker Activity (AID 2283074); conditions: primary human keratinocytes with fibroblasts; actives raise or lower the signal
# In short: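 Human keratinocyte and foreskin fibroblast co-culture exposed to chemicals for 24 h; MMP9 biomarker measured by ELISA, bidirectional fitting relative to DMSO; cytotoxicity tracked by SRB total protein staining in parallel cultures.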
# [15] = read-out: urokinase plasminogen activator (uPA), PLAU (gene 5328); assay: BSK_KF3CT_uPA: BioMAP Diversity Plus: KF3CT Assay for urokinase plasminogen activator (uPA) Biomarker Activity (AID 2283075); conditions: primary human keratinocytes with fibroblasts; actives raise or lower the signal
# In short: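 Primary human keratinocyte/foreskin fibroblast co-culture exposed to chemical; uPA measured by ELISA at 24 h. Bidirectional fit versus DMSO, with parallel SRB total-protein staining for cytotoxicity.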
# CD40, CD40 (gene 958) = assay: BSK_LPS_CD40: BioMAP Diversity Plus: LPS Assay for CD40 Biomarker Activity (AID 2283076); conditions: primary human HUVEC with PBMC; actives raise or lower the signal
# In short: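 In the LPS system of human endothelial cells with peripheral blood mononuclear cells, CD40 levels were read by ELISA 24 h post-treatment. Signal changes in either direction were fitted against the DMSO baseline, with parallel SRB protein staining.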
# [16] = read-out: E-selectin (Homo sapiens) (UniProt P16581); assay: BSK_LPS_Eselectin: BioMAP Diversity Plus: LPS Assay for Eselectin Biomarker Activity (AID 2283077); conditions: primary human HUVEC with PBMC; actives raise or lower the signal
# In short: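 E-selectin ELISA on LPS-stimulated endothelial cell/PBMC co-cultures, read 24 h post-treatment; gains and losses fitted against DMSO. Parallel SRB staining (0.1% SRB after 10% TCA fixation, 560 nm) flags overt cytotoxicity.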
# [17] = read-out: Interleukin-8 (IL8), CXCL8 (gene 3576); assay: BSK_LPS_IL8: BioMAP Diversity Plus: LPS Assay for Interleukin-8 (IL8) Biomarker Activity (AID 2283078); conditions: primary human HUVEC with PBMC; actives raise or lower the signal
# In short: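 ELISA read-out of IL-8 after 24 h chemical treatment of LPS-activated endothelial/PBMC human primary co-cultures. Changes either up or down relative to DMSO; overt cytotoxicity checked by sulforhodamine B staining in parallel wells.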
# [18] = BSK_LPS_SRB: Viability Assessment in the BioMAP Diversity Plus: LPS Assay (AID 2283079); conditions: primary human HUVEC with PBMC;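 further: total protein by sulforhodamine B absorbance as a cytotoxicity measure; measured one day after compound addition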
# In short: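 SRB viability endpoint: cells fixed with 10% TCA, stained with 0.1% SRB, read at 560 nm, 24 h post-dose. HUVEC/PBMC co-culture; signal change in either direction scored relative to DMSO.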
# Sequence of E-selectin (Homo sapiens) (P16581 whole entry, looked up): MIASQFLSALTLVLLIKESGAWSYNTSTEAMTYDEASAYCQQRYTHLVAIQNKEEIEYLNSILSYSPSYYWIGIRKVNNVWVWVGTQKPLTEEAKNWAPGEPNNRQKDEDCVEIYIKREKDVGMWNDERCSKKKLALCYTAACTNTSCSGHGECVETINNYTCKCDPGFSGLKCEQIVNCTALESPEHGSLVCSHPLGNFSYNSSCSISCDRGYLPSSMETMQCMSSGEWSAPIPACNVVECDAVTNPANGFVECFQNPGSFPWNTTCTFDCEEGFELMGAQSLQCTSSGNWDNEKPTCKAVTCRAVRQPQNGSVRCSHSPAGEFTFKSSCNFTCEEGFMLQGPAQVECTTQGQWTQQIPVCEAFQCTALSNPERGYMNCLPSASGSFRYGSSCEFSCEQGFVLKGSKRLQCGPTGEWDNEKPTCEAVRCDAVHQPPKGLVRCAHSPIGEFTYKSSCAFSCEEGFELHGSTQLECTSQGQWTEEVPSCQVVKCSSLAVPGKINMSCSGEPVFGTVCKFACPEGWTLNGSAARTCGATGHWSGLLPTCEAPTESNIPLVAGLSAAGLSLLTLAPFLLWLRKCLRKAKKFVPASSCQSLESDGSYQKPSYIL
structure (smiles),measurement,setting,value
CCCSP(=O)(OCC)SCCC,outcome,[1],inactive
same,outcome,[2],inactive
same,outcome,[3],inactive
same,outcome,[4],inactive
same,outcome,[5],inactive
same,outcome,[6],inactive
same,outcome,[7],inactive
same,outcome,[8],inactive
same,outcome,[9],inactive
same,outcome,[10],inactive
same,outcome,[11],inactive
same,outcome,[12],inactive
same,outcome,[13],inactive
same,outcome,[14],inactive
same,outcome,[15],inactive
same,outcome,"CD40, CD40 (gene 958)",inactive
same,outcome,[16],inactive
same,outcome,[17],inactive
same,outcome,[18],inactive
CCCSP(=O)(OCC)Oc1ccc(Br)cc1Cl (configuration not stated),AC50,[1],17.4 µM (active)
same,outcome,[2],inactive
same,outcome,[3],inactive
same,outcome,[4],inactive
same,outcome,[5],inactive
same,AC50,[6],27.7 µM (active)
same,outcome,[7],inactive
same,outcome,[8],inactive
same,AC50,[9],22.7 µM (active)
same,outcome,[10],inactive
same,outcome,[11],inactive
same,outcome,[12],inactive
same,outcome,[13],inactive
same,outcome,[14],inactive
same,outcome,[15],inactive
same,outcome,"CD40, CD40 (gene 958)",inactive
same,outcome,[16],inactive
same,AC50,[17],30.2 µM (active)
same,outcome,[18],inactive
Cc1nn(-c2cc(NS(C)(=O)=O)c(Cl)cc2Cl)c(=O)n1C(F)F,outcome,[1],inactive
same,outcome,[2],inactive
same,outcome,[3],inactive
same,outcome,[4],inactive
same,outcome,[5],inactive
same,outcome,[6],inactive
same,outcome,[7],inactive
same,outcome,[8],inactive
same,outcome,[9],inactive
same,outcome,[10],inactive
same,outcome,[11],inactive
same,outcome,[12],inactive
same,outcome,[13],inactive
same,outcome,[14],inactive
same,outcome,[15],inactive
same,outcome,"CD40, CD40 (gene 958)",inactive
same,outcome,[16],inactive
same,outcome,[17],inactive
same,outcome,[18],inactive
